According to PubChem BioAssay AID624330 (Southern Research Specialized Biocontainment Screening …, 2012):
The whole screen tested about 340,000 compounds, of which about 2,100 (0.62%) were called active. The list is a sample of the results. Measured potencies and affinities stand elsewhere. Unmarked numbers belong to inactive results.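 Rule for the calls: active = first-screen hits whose inhibition reached a set limit at any dose in the follow-up dose series; inconclusive = inhibition above the set first-screen limit but never retested; inactive = the rest.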

molecular target: Rac GTPase-activating protein 1 (Homo sapiens) (UniProt Q9H0H5); test: MgcRacGAP GTPase-activating activity inhibitors, confirmation, biochemical, ADP Hunter fluorescence, primary and confirmatory (AID 624330); conditions: MgcRacGAP-stimulated Rac1 GTP hydrolysis, at 30 µM, stronger effect = higher value, GST-tagged Rac1 F28L mutant substrate;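 note: fluorescence reports GDP produced by GAP-driven GTP hydrolysis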
Sequence (Q9H0H5 whole entry, looked up): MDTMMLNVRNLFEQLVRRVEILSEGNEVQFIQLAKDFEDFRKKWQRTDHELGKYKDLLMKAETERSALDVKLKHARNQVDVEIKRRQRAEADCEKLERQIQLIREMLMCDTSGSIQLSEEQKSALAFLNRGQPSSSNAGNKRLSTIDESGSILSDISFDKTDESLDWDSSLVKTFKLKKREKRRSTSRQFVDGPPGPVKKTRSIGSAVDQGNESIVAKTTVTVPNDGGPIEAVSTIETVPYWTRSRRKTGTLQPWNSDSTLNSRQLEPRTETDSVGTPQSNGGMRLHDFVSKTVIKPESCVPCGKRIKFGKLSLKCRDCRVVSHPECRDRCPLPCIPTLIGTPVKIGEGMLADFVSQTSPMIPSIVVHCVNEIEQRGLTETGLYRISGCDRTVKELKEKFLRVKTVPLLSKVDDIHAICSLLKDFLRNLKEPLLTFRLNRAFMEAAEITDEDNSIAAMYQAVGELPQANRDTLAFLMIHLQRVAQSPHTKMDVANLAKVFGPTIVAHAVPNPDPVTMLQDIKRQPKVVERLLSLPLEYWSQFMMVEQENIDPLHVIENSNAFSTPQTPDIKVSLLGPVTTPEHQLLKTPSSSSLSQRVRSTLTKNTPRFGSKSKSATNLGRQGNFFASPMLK

Structure (SMILES)	inhibition
Cc1cc2oc(=O)cc(CSc3nc(N)cc(N)n3)c2cc1C(C)C	11.9%
N#Cc1ccc(N[C@@H]2CCN3C(=O)c4ccccc4[C@@H]3C[C@H]2O)cc1	4.35%
O=C1c2ccccc2[C@@H]2C[C@@H](O)[C@H](Nc3ccccc3)CCN12	8.38%
CCC1CCCCN1Cc1ccc(OC)c(C)c1 (stereo not given)	14.3%
Cc1ccc(S(=O)(=O)NCCS(=O)(=O)N2CCN(c3ccccc3)CC2)cc1	-3.13%
CC(C)(c1ccc(O)c([N+](=O)[O-])c1)c1ccc(O)c([N+](=O)[O-])c1	5%
N=C(N)SCc1ccc(O)c([N+](=O)[O-])c1	14.6%
CN(CC(=O)Nc1ccc2c(c1)CCC2)CC(=O)Nc1ccccc1Br	3.47%
O=[N+]([O-])c1cc2c(cc1Br)-c1ccccc1C2	3.13%
Nc1ccc2c(c1)Cc1cc(Cl)c(Cl)cc1-2	31.7%
CC(=O)Nc1cc2c(cc1Cl)-c1ccccc1C2	0.41%
COc1cc2c(cc1[N+](=O)[O-])-c1ccccc1C2	-0.68%
Nc1ccc2c(c1)Cc1c(F)cccc1-2	19.7%
Nc1ccc2c(c1)CCC2=O	1.82%
CC(=O)Nc1c(Cl)cc2c(c1Cl)Cc1cc(N)ccc1-2	2.49%
COc1cc(N)ccc1-c1cc2ccccc2oc1=O	3.42%
O=C(CCc1nc2ccccc2s1)NCc1ccccc1F	3.81%
CCSC1=N/C(=C\c2ccccc2)C(=O)N1	7.65%
C/C(=N/NC(=O)C1CC1(c1ccccc1)c1ccccc1)c1ccco1 (stereo not given)	10.7%
COc1cc2cc(CN(Cc3cccnc3)C(=O)Nc3ccccc3)c(=O)[nH]c2cc1OC	13.6%
CCCCn1c(N)c(N(CCOC)C(=O)CCN2C(=O)C3CC=CCC3C2=O)c(=O)[nH]c1=O (stereo not given)	9.87%
O=C(NCC(=O)N1CCCCCCC1)c1ccc(Cl)c(Cl)c1	16.3%
CC(=O)Nc1ccc2c(c1Br)Cc1ccccc1-2	2.11%
Nc1c(Cl)cc2c(c1Br)Cc1ccccc1-2	13.1%

Structure (SMILES)	inhibition
O=C(CN1CCCCCC1)NC(c1ccccc1)c1ccccc1	25.4%
O=C(CN1CCN(Cc2ccccc2)CC1)Nc1ccc(Cl)cc1	10.4%
CC1Cc2ccccc2N1CC(=O)NC(c1ccccc1)c1ccccc1 (stereo not given)	-0.83%
O=C(CN1CCN(C(c2ccccc2)c2ccccc2)CC1)NCc1ccccc1	4.24%
COCCNC(=O)CN1CCN(C(c2ccccc2)c2ccccc2)CC1	25.6%
O=C(CN1CCCC1)NC(c1ccccc1)c1ccccc1	23.8%
Cc1ccc(NC(=O)CN2CCN(Cc3ccccc3)CC2)cc1F	6.45%
CC1CN(CC(=O)NC(C)c2ccccc2)CC(C)O1 (stereo not given)	10.1%
CCN1CCN(C(=O)c2ccccc2Nc2ccc(SC(F)F)cc2)CC1	9.86%
CCCCCC(=O)Nc1cccc(S(=O)(=O)NC2=NCCC2)c1	6%
O=C(NCc1ccccn1)c1ccc(NS(=O)(=O)c2cccc(Cl)c2)cc1	2.91%
CC1CN(Cc2nc3c(c(=O)n(C)c(=O)n3C)n2CC(O)CO)CC(C)O1 (stereo not given)	1.13%
CC(NC(=O)C(C)N1CCN(Cc2ccccc2)CC1)c1ccc(F)cc1 (stereo not given)	4.63%
CC(NC(=O)C(C)N1CCN(Cc2ccccc2)CC1)c1ccccc1 (stereo not given)	4.7%
CCn1c(SCC(=O)Nc2cccc(F)c2)nc2c(c1=O)SC(C)C2 (stereo not given)	3.97%
Cc1ccc(-n2ccnc(SCC(=O)NC3CCCCC3)c2=O)cc1F	7.99%
Cc1ccc(O)c(NC(=O)c2cc(-c3cccs3)on2)c1	5.43%
O=C(Nc1cccc(Cl)c1)c1nc[nH]c1C(=O)NCCN(CCNC(=O)c1[nH]cnc1C(=O)Nc1cccc(Cl)c1)CCNC(=O)c1[nH]cnc1C(=O)Nc1cccc(Cl)c1	10.4%
O=C(c1cc(C2CC2)nn1-c1ccccc1)N1CCN(S(=O)(=O)c2ccc(F)cc2)CC1	4.93%
COc1cc2c(CCNC(C)=O)c[nH]c2cc1Cl	7.18%
COc1ccc2[nH]cc(CCNC(C)=O)c2c1	-0.52%
O=C(C1CCN(C2CCN(Cc3ccc4c(c3)CCO4)CC2)CC1)N1CCOCC1	3.51%
COc1ccc(CCNC(=O)C2CCN(S(=O)(=O)c3ccc(C)cc3)CC2)cc1OC	-4.11%
COc1cccc(N(CC(=O)NC2CCCCC2)C(=O)Cn2nnc(-c3ccc(C)o3)n2)c1	-3.15%

Structure (SMILES)	inhibition
Cc1ccsc1/C=N/NC(=O)c1cccc(S(=O)(=O)Nc2ccccc2Cl)c1	13.6%
CC(Cn1cncn1)C(=O)N1CCN(S(=O)(=O)c2ccccc2)CC1 (stereo not given)	5.09%
CC(OC(=O)c1cccc(N2C(=O)c3ccccc3C2=O)c1)C(=O)Nc1ccc(N(C)C)cc1 (stereo not given)	5.16%
Cc1csc(=O)n1CC(=O)OC(C)C(=O)Nc1ccc(F)c(F)c1F (stereo not given)	7.87%
Cc1csc(=O)n1CC(=O)OC(C)C(=O)Nc1cccc(Cl)c1 (stereo not given)	5.89%
CC(=O)Nc1ccc(NC(=O)C(C)OC(=O)CCN=C2NS(=O)(=O)c3ccccc32)cc1 (stereo not given)	7.31%
Cc1ccc(-n2c(Cc3cccn3C)nnc2SCC(=O)N2CCc3ccccc32)cc1	19%
COc1cc(OC)c(OC)cc1CN1CCN(c2ccc(F)cc2)CC1	10.3%
COc1cc(OC)c(OC)cc1CN1CCN(Cc2cccn2C)CC1	31.5%
CSc1ccc(CN2CCCCCC2)cc1	18.5%
CSc1ccc(/C=N/N2CCN(Cc3ccccc3Cl)CC2)cc1	0.33%
CCN(Cc1ccccc1)C(=O)C1CCN(Cc2ccc(SC)cc2)CC1	23.2%
CCN(Cc1ccccc1)C1CCN(Cc2ccccc2)CC1	-17.1%
COc1cc(OC)c(OC)cc1CN1CCN(c2ccccc2OC)CC1	19.5%
COc1ccccc1CN1CCCCCC1	24.6%
Cc1noc(C)c1COC(=O)c1ccccc1Sc1ccccc1C#N	3.85%
CCOc1ccc(CCN2C(=S)N([C@@H](CC(C)C)CN3CCCC3CN3C(=S)NC[C@@H]3Cc3ccc(O)cc3)C[C@@H]2Cc2ccc(O)cc2)cc1 (stereo not given in full)	10.2%
O=C(OC(C(=O)NCc1ccccc1)c1ccccc1)c1ccco1 (stereo not given)	5.58%
Cc1cccn2cc(CNS(=O)(=O)c3cccc(F)c3)nc12	7.85%
O=C(CCc1nc2ccccc2[nH]1)N1CCN(C(=O)c2ccco2)CC1	-2.14%
CCC(C)[C@H](NC(=O)NCc1ccc(OC)c(OC)c1)C(=O)O (stereo not given in full)	11.4%
Cc1ccc2nc(SCc3nnc(-c4ccccc4)o3)[nH]c2c1	12.2%
CCOC(=O)C1(Cc2ccccc2C)CCCN(C(=O)c2ccc3nccnc3c2)C1 (stereo not given)	7.5%
CCN(c1ccccc1)S(=O)(=O)c1ccc(C(=O)NCCCN2CCOCC2)cc1	8.29%

Structure (SMILES)	inhibition
O=C(NNC(=O)c1ccccc1[N+](=O)[O-])c1ccc(NC(=O)c2ccccc2)cc1	12.4%
O=C(N/C=C\n1cnc2cc(C(F)(F)F)ccc21)c1ccc([N+](=O)[O-])cc1	6.01%
CS(=O)(=O)c1ccc(Cl)c(NC(=O)CN2CCN(C(=O)c3cccs3)CC2)c1	3.52%
c1ccc(N2CCN(c3nc4ccccc4n4nnnc34)CC2)cc1	2.04%
O=C(NCc1cccc(F)c1)C1CCC(=O)N(CCc2cccc(F)c2)C1 (stereo not given)	0.03%
COc1cccc(C(CC(=O)NCc2ccco2)NS(=O)(=O)c2ccc(C)cc2)c1OC (stereo not given)	2.02%
O=C(COC(=O)c1ccccc1C(=O)c1ccc(Cl)cc1)NCC1CCCO1 (stereo not given)	3.71%
COc1ccc(S(=O)(=O)N2CCN(Cc3ccccc3OC)CC2)cc1	11.4%
COc1ccccc1CN1CCSCC1	23.4%
O=C(Nc1ccccc1)Nc1nncs1	9.87%
O=c1[nH]n(-c2ccc(F)cc2)c2ncccc12	15.2%
O=c1[nH]n(-c2ccc(Cl)cc2)c2ncccc12	31.6%
Cc1cs/c(=N\N=C\c2ccccc2)n1Cc1ccco1	7.87%
CC(C)=N/N=c1\scc(C)n1Cc1ccco1	6.39%
C[C@H](CO)N1C[C@H](C)[C@@H](CN(C)C(=O)Nc2ccc(C(F)(F)F)cc2)Oc2c(NC(=O)CCC(F)(F)F)cccc2C1=O	3.3%
Cc1cccc(C(=O)c2cn[nH]c2-c2ccc(C)cc2O)c1	4.53%
Cc1ccc(CNC(=O)C(=O)NCCC2CCCCN2S(=O)(=O)c2ccccc2)cc1 (stereo not given)	9.49%
Cc1ccccc1CNC(=O)CCn1nc(C)c2c(C)n(-c3ccccc3)nc2c1=O	13.3%
O=C(NC(=S)Nc1cccc2cc(O)ccc12)c1ccco1	23.9%
CCCC(=O)NC(=S)Nc1ccccc1F	5.15%
O=C(NC(=S)Nc1cccc2ncccc12)c1ccco1	-0.13%
O=C(COc1ccccc1)NC(=S)Nc1cccc2c(O)cccc12	17.9%
CCc1noc(C)c1C(=O)Nc1cccc2ncccc12	3.52%
